Consider 39 compounds from PubChem BioAssay (NCI).

About 79,000 compounds went through this panel and 15% of them were active in at least one assay; those are over-represented in the sample as a whole. A number with no mark means an inactive call. Active and inactive are the calls of the source. Rule as the data show it: active = growth inhibition above about 70%; inactive = the rest.

One experiment is described as follows: NCI Yeast Anticancer Drug Screen. Data for the rad50 strain (AID 155).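 Also: 0% = growth of vehicle-only cultures of the same strain.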 The note with it: S. cerevisiae rad50 strain growth inhibition; at 5.0 µM (retest, dose inferred, filed as 0.5); active compounds read high. Put shortly:
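Cells are treated with compound, grown, and their growth is then scored against vehicle-only cultures of the same repair-deficient yeast strain.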
Consider `CCCCN(CCC(=O)O)c1ccc(/C=C\c2ccnc3ccccc23)cc1`, for which the growth inhibition was 8%.

On to `CC1CC(N)=NC1C(=O)NCCC#N` (stereo not drawn), for which the growth inhibition was 20%.

Take `O=C(CC1(O)CCCCC1)OC1CCCC1`: the growth inhibition was -1%.

`CN(C)c1nc(-c2ccccc2)cc(-c2ccc(O)cc2)n1`: the growth inhibition was 14%.

As to `Oc1cc(C(c2ccccc2)c2ccccc2)c2ccccc2c1O`, the growth inhibition is 17%.

For the compound `C(=P(c1ccccc1)(c1ccccc1)c1ccccc1)[P+](c1ccccc1)(c1ccccc1)c1ccccc1`, the growth inhibition is 98% (active).

On to `COC(=O)c1ccc(CCc2cc(O)ccc2O)cc1`, for which the growth inhibition is 58%.

Consider `CCCCCCCCCCN`, for which the growth inhibition was 1%.

Turning to `CC[N-]c1nncs1.CC[N-]c1nncs1.CC[N-]c1nncs1.CC[N-]c1nncs1.[Cl][Rh][Cl]`, the growth inhibition is -8%.

As to `CC(C)C1=CC23CCC4C(C)(C(=O)O)CCCC4(C)C2CC1CC3C#N` (stereo not drawn), the growth inhibition was 19%.

For `COc1ccc(/C(Cl)=C(\C=O)c2ccc(Cl)cc2)cc1`, the growth inhibition was 17%.

As for `CCOC(=O)Cc1csc(/N=C\c2c(O)c3ccccc3oc2=O)n1`, the growth inhibition was 22%.

As to `Cc1cccc(/C=N/NC(=S)Nc2ccccc2)n1`, the growth inhibition is -19%.

Take `Nc1nn2c(C(Br)Br)cc(C(Br)Br)nc2c1[N+](=O)[O-]`: the growth inhibition is 100% (active).

Consider `c1ccc2nc3ccccc3nc2c1`, for which the growth inhibition was -11%.

`O=c1ccc2nc3ccccc3ccc-2c1`: the growth inhibition was -159%.

Take `C=CCOCC(C)OC(=O)C(C)C` (stereo not drawn): the growth inhibition was -162%.

Regarding `CCCCCCOC(=O)CCC(=O)OCCCCCC`, the growth inhibition is -7%.

As to `CC(=O)C(C(C)=O)C1C=CC=CC=C1`, the growth inhibition is -149%.

Regarding `CCCOC(=O)CCCC(=O)N(CC)CC`, the growth inhibition is 1%.

Consider `CCOC(=O)C(=O)CC1=Nc2ccccc2SC(c2cccc(C)c2)C1` (stereo not drawn), for which the growth inhibition was 2%.

Take `COc1cc2c(c(-c3cn(C)c4ccccc34)c1OC)OCO2`: the growth inhibition was 4%.

For the compound `COC(=O)c1c(C)cccc1C1CN=NC12Cc1ccc(C)c(C)c1C2=O` (stereo not drawn), the growth inhibition was 2%.

Take `CCCCCCCCCCC(=O)CC(=O)c1c(O)cccc1O`: the growth inhibition was -14%.

As for `CCCCCCNC(=S)N/N=C(\C)c1ccccn1`, the growth inhibition is 72% (active).

`Oc1ccc(N=Nc2ccc(Cl)cc2)cc1O`: the growth inhibition was -30%.

On to `CCO/C=C1\N=C(C(O)(c2ccc(Cl)cc2)c2ccc(Cl)cc2)OC1=O`, for which the growth inhibition is -1%.

As for `Clc1ccc(CN2COc3c(ccc4cccnc34)C2)cc1`, the growth inhibition is 1%.

With `Cc1nc(C(N)=S)sc1/C(CC(=O)C(=O)Nc1cccc2ccc(O)cc12)=N\NC(=O)c1ccncc1`, the growth inhibition was 25%.

For the compound `Nc1ncc(C(=O)c2ccccc2)cc1[N+](=O)[O-]`, the growth inhibition is -142%.

As for `O=C1C2C3C=CC(C3)C2C(=O)C2C3C=CC(C3)C12` (stereo not drawn), the growth inhibition is 70% (active).

As for `CCCCOC(=O)c1cnc[nH]c1=O`, the growth inhibition is 3%.

Regarding `N#CC(c1ccc(Cl)cc1)c1ccc([N+](=O)[O-])cc1` (stereo not drawn), the growth inhibition is -12%.

Consider `CN(C)C(N)=NC#N`, for which the growth inhibition is 25%.

For the compound `CCCCc1c(O)c(N=NC(=O)C[n+]2ccccc2)c2ccccc2c1O`, the growth inhibition is -2%.

With `CCOC(=O)C(=O)Nc1nc2c(s1)C(=O)c1ccccc1C2=O`, the growth inhibition was 14%.

On to `COc1ccc(C(=O)Nc2ccccc2[N+](=O)[O-])cc1`, for which the growth inhibition is -6%.

Take `COc1ccccc1NC(=O)/C(=C/n1c(=S)sc2ccccc21)C(C)=O`: the growth inhibition is -19%.

In the case of `Cc1ccc(C)c(C(=O)/C=C/C(=O)O)c1`, the growth inhibition was 29%.

The experiment is the same for the next values; noted with them: S. cerevisiae rad50 strain growth inhibition; at 50.0 µM (retest, dose inferred, filed as 5.0); active compounds read high.
As to `CCCCN(CCC(=O)O)c1ccc(/C=C\c2ccnc3ccccc23)cc1`, the growth inhibition was 89% (active).

Turning to `CC1CC(N)=NC1C(=O)NCCC#N` (stereo not drawn), the growth inhibition was 8%.

On to `O=C(CC1(O)CCCCC1)OC1CCCC1`, for which the growth inhibition was 0%.

Consider `CN(C)c1nc(-c2ccccc2)cc(-c2ccc(O)cc2)n1`, for which the growth inhibition was 93% (active).

As for `Oc1cc(C(c2ccccc2)c2ccccc2)c2ccccc2c1O`, the growth inhibition is 1%.

For `C(=P(c1ccccc1)(c1ccccc1)c1ccccc1)[P+](c1ccccc1)(c1ccccc1)c1ccccc1`, the growth inhibition is 99% (active).

With `COC(=O)c1ccc(CCc2cc(O)ccc2O)cc1`, the growth inhibition is 99% (active).

Consider `CCCCCCCCCCN`, for which the growth inhibition was 51%.

For the compound `CC[N-]c1nncs1.CC[N-]c1nncs1.CC[N-]c1nncs1.CC[N-]c1nncs1.[Cl][Rh][Cl]`, the growth inhibition is 95% (active).

As for `CC(C)C1=CC23CCC4C(C)(C(=O)O)CCCC4(C)C2CC1CC3C#N` (stereo not drawn), the growth inhibition is 56%.

In the case of `COc1ccc(/C(Cl)=C(\C=O)c2ccc(Cl)cc2)cc1`, the growth inhibition was 17%.

`CCOC(=O)Cc1csc(/N=C\c2c(O)c3ccccc3oc2=O)n1`: the growth inhibition was 38%.

As for `Cc1cccc(/C=N/NC(=S)Nc2ccccc2)n1`, the growth inhibition was 99% (active).

As to `Nc1nn2c(C(Br)Br)cc(C(Br)Br)nc2c1[N+](=O)[O-]`, the growth inhibition was 100% (active).

For the compound `c1ccc2nc3ccccc3nc2c1`, the growth inhibition was 64%.

For `O=c1ccc2nc3ccccc3ccc-2c1`, the growth inhibition is -139%.

Turning to `C=CCOCC(C)OC(=O)C(C)C` (stereo not drawn), the growth inhibition was -158%.

On to `CCCCCCOC(=O)CCC(=O)OCCCCCC`, for which the growth inhibition is -20%.

Take `CC(=O)C(C(C)=O)C1C=CC=CC=C1`: the growth inhibition is 93% (active).

As for `CCCOC(=O)CCCC(=O)N(CC)CC`, the growth inhibition was -10%.

Turning to `CCOC(=O)C(=O)CC1=Nc2ccccc2SC(c2cccc(C)c2)C1` (stereo not drawn), the growth inhibition is 81% (active).

`COc1cc2c(c(-c3cn(C)c4ccccc34)c1OC)OCO2`: the growth inhibition was 24%.

In the case of `COC(=O)c1c(C)cccc1C1CN=NC12Cc1ccc(C)c(C)c1C2=O` (stereo not drawn), the growth inhibition was 31%.

For `CCCCCCCCCCC(=O)CC(=O)c1c(O)cccc1O`, the growth inhibition was -1%.

On to `CCCCCCNC(=S)N/N=C(\C)c1ccccn1`, for which the growth inhibition was 99% (active).

As to `Oc1ccc(N=Nc2ccc(Cl)cc2)cc1O`, the growth inhibition is 98% (active).

For the compound `CCO/C=C1\N=C(C(O)(c2ccc(Cl)cc2)c2ccc(Cl)cc2)OC1=O`, the growth inhibition is 3%.

For the compound `Clc1ccc(CN2COc3c(ccc4cccnc34)C2)cc1`, the growth inhibition is 36%.

Consider `Cc1nc(C(N)=S)sc1/C(CC(=O)C(=O)Nc1cccc2ccc(O)cc12)=N\NC(=O)c1ccncc1`, for which the growth inhibition was 31%.

In the case of `Nc1ncc(C(=O)c2ccccc2)cc1[N+](=O)[O-]`, the growth inhibition was -110%.

For `O=C1C2C3C=CC(C3)C2C(=O)C2C3C=CC(C3)C12` (stereo not drawn), the growth inhibition was 96% (active).

`CCCCOC(=O)c1cnc[nH]c1=O`: the growth inhibition was 17%.

For `N#CC(c1ccc(Cl)cc1)c1ccc([N+](=O)[O-])cc1` (stereo not drawn), the growth inhibition was 52%.

Regarding `CN(C)C(N)=NC#N`, the growth inhibition is 47%.

In the case of `CCCCc1c(O)c(N=NC(=O)C[n+]2ccccc2)c2ccccc2c1O`, the growth inhibition is 10%.

Take `CCOC(=O)C(=O)Nc1nc2c(s1)C(=O)c1ccccc1C2=O`: the growth inhibition was 96% (active).

In the case of `COc1ccc(C(=O)Nc2ccccc2[N+](=O)[O-])cc1`, the growth inhibition is 7%.

On to `COc1ccccc1NC(=O)/C(=C/n1c(=S)sc2ccccc21)C(C)=O`, for which the growth inhibition is 14%.

As for `Cc1ccc(C)c(C(=O)/C=C/C(=O)O)c1`, the growth inhibition was 100% (active).
